The text below walks through data of the OligoGym collection.
Further: reference of the scale not given here.

The target in one test is ASCL1. As to the kind of experiment: pooled miR-30 sensor sort-seq; sequence = guide strand. The settings on record: shRNA.
TTGGTGCTGAAGTACAACTGGT came in with a sensor-assay potency score (higher = more potent) of -0.518.

Turning to TAATACATTAACAACATTTCTA, the sensor-assay potency score (higher = more potent) was determined as 0.433.

In turn, TTGGAGTGCAAAGATACTGTTC yielded a sensor-assay potency score (higher = more potent) of 0.084.

Regarding TAAGTTTGTAATAAAACAGTAA, the sensor-assay potency score (higher = more potent) was -0.00305.

TCCACCTTACTCATCTTCTTGT came in with a sensor-assay potency score (higher = more potent) of -0.496.

TAAACCAATGTCTACAGCTTAT gave a sensor-assay potency score (higher = more potent) of -1.49.

In turn, ATGCTCGTCCAGCAGCTGCTGC came in with a sensor-assay potency score (higher = more potent) of -1.67.

For the sequence TATAAAGTAAGACACATTGGTG, the sensor-assay potency score (higher = more potent) is -0.186.

In turn, ATGGAGTTCAAGTCGTTGGAGT yielded a sensor-assay potency score (higher = more potent) of -1.08.

In the case of TAAACCATTTGTACAAAACTTC, the sensor-assay potency score (higher = more potent) is -0.297.

In the case of AATACATTAACAACATTTCTAT, the sensor-assay potency score (higher = more potent) is -0.252.

TTTGCAGCGCATCAGTTCGGGC: the sensor-assay potency score (higher = more potent) was -1.5.

TTGACCAACTTGACGCGGTTGC registered a sensor-assay potency score (higher = more potent) of 0.134.

TTGCGCTCGCGCTCGTTGCGGC: the sensor-assay potency score (higher = more potent) is -0.896.

AAGTCGTTGGAGTAGTTGGGGG registered a sensor-assay potency score (higher = more potent) of -0.573.

TACATTAACAACATTTCTATAA: the sensor-assay potency score (higher = more potent) is -1.04.

For another test, the target named is ASF1A. The description is as above. The settings on record: shRNA.
In the case of TTTGAAGCTTAGAAAAGTCTGG, the sensor-assay potency score (higher = more potent) came out at 0.13.

Sequence TTGGATTACTGCTCTCTGCATC registered a sensor-assay potency score (higher = more potent) of -0.437.

Sequence TAATAAATTCTTGTCCTCGATA returned a sensor-assay potency score (higher = more potent) of -1.01.

In turn, TTAGATGCCAAAATATTCCTTT had a sensor-assay potency score (higher = more potent) of 0.414.

As for TCTAACATGACATTTAGTGAGT, the sensor-assay potency score (higher = more potent) came out at 0.228.

The sequence TAACATGACATTTAGTGAGTTT yielded a sensor-assay potency score (higher = more potent) of -0.448.

TGAAATACAAACATATGCCTTC yielded a sensor-assay potency score (higher = more potent) of 0.343.

In the case of TCGAAGGTGATCTCGAACTGGA, the sensor-assay potency score (higher = more potent) was -0.487.

Sequence TTACATAATAGCCAACTCTAAT yielded a sensor-assay potency score (higher = more potent) of -1.16.

The sequence TTGAAGCTTAGAAAAGTCTGGT registered a sensor-assay potency score (higher = more potent) of -0.243.

TAATTTTCCATTCCAAGTCTTC showed a sensor-assay potency score (higher = more potent) of -0.557.

Take TAAAACAGAGTCTAAAACTTGA: the sensor-assay potency score (higher = more potent) is -0.0289.

A further test concerns the target ASNSD1. The test is described as above. The settings on record: shRNA.
The sequence TTCCATAGAAACACATTGCCTC showed a sensor-assay potency score (higher = more potent) of 0.13.

In turn, TTCTTCAATAATATTCTCCCTA showed a sensor-assay potency score (higher = more potent) of 0.32.

On to TATTAGGACTGTCAGCAGCAGC, for which the sensor-assay potency score (higher = more potent) is -1.12.

ATTCTCTTCAGCTTCAACCTTT came in with a sensor-assay potency score (higher = more potent) of 0.221.

Regarding TAAATCTTGACTGAAATGCTCA, the sensor-assay potency score (higher = more potent) was -0.203.

TTTCTTGACTGCTACACTCAGG: the sensor-assay potency score (higher = more potent) is -0.64.

On to TTCTAGAAGAAATTCGACCCAG, for which the sensor-assay potency score (higher = more potent) is -0.284.

In turn, TAACTCTGTCATCACGACCAAG yielded a sensor-assay potency score (higher = more potent) of -0.98.

TTTTTCACCAATTCCTCGGGGT returned a sensor-assay potency score (higher = more potent) of 0.495.

As to TAAGATTATATAGTAAGTCCTC, the sensor-assay potency score (higher = more potent) was -0.501.
